{"source": "paper PMC5349851", "about": "“Combinatorial bZIP dimers display complex DNA-binding specificity landscapes”", "assay_in_all_cases": "SELEX-seq (CSI, HT-SELEX, round 3); SELEX-seq: 1x PBS (10 mM phosphate, 137 mM NaCl, 2.7 mM KCl) pH 7.6, 2.5 mM DTT, 50 ng/ul poly dI-dC, 0.1% BSA, 50 nM biotinylated bZIP (1:3 with partner for heterodimers), 100 nM library, room temperature, 1 h, 3 rounds; high values mean tight binding", "settings_in_all_cases": "protein: recombinant;recombinant; copies: 1;1; dsDNA, one strand shown", "key": {"[1]": {"target": "T1, BATF3;NFIL3 (Homo sapiens;Homo sapiens, UniProt Q9NR55;Q16649 26-99;64-134, |)", "T1 sequence 1": "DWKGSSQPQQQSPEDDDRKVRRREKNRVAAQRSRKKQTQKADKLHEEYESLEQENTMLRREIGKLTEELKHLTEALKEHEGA", "T1 sequence 2": "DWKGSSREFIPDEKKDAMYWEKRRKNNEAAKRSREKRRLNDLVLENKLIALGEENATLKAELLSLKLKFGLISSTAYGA"}, "[2]": {"target": "T2, CEBPE;CEBPE (Homo sapiens;Homo sapiens, UniProt Q15744;Q15744 195-267;195-267, |)", "T2 sequence 1": "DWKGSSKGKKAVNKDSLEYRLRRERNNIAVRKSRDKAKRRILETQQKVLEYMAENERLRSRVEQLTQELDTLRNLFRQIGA", "T2 sequence 2": "T2 sequence 1"}, "[3]": {"target": "T3, JUNB;CEBPE (Homo sapiens;Homo sapiens, UniProt P17275;Q15744 259-332;195-267, |)", "T3 sequence 1": "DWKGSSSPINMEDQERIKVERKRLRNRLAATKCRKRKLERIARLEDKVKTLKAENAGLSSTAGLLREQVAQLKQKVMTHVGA", "T3 sequence 2": "T2 sequence 1"}, "[4]": {"target": "T4, JUNB;BATF (Homo sapiens;Homo sapiens, UniProt P17275;Q16520 259-332;17-90, |)", "T4 sequence 1": "T3 sequence 1", "T4 sequence 2": "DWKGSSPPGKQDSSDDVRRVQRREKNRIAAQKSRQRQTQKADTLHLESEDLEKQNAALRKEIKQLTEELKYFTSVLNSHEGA"}, "[5]": {"target": "T5, JUNB;NFE2 (Homo sapiens;Homo sapiens, UniProt P17275;Q16621 259-332;221-337, |)", "T5 sequence 1": "T3 sequence 1", "T5 sequence 2": "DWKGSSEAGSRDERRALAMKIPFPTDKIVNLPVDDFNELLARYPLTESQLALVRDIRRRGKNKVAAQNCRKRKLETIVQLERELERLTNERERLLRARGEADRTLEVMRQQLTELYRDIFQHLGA"}, "[6]": {"target": "JUNB;NFE2L1 (Homo sapiens;Homo sapiens, UniProt P17275;Q14494 259-332;609-725, |)", "sequence (Q14494 other isoform, or with tags, fused parts or gaps |)": "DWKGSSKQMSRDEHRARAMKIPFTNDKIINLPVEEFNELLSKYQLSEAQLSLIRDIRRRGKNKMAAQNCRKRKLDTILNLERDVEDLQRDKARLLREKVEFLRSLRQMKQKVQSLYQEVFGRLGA"}, "[7]": {"target": "T6, JUNB;HLF (Homo sapiens;Homo sapiens, UniProt P17275;Q16534 259-332;216-293, |)", "T6 sequence 1": "T3 sequence 1", "T6 sequence 2": "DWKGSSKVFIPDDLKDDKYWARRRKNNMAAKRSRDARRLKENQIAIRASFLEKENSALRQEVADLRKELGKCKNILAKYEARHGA"}, "[8]": {"target": "BATF2;ATF4 (Homo sapiens;Homo sapiens, UniProt Q8N1L9;P18848 8-85;269-346, |)", "sequence (Q8N1L9 other isoform, or with tags, fused parts or gaps |, chain 1 of 2)": "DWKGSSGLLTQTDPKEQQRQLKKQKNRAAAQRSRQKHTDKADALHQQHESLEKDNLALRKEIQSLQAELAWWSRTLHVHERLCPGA", "sequence (P18848 other isoform, or with tags, fused parts or gaps |, chain 2 of 2)": "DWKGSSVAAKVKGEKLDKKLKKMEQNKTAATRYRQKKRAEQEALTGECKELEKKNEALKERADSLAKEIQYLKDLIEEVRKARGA"}, "[9]": {"target": "T7, JUNB;FOSL1 (Homo sapiens;Homo sapiens, UniProt P17275;P15407 259-332;96-169, |)", "T7 sequence 1": "T3 sequence 1", "T7 sequence 2": "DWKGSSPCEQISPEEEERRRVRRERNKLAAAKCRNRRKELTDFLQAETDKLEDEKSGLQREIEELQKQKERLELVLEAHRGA"}, "[10]": {"target": "JUNB;FOS (Homo sapiens;Homo sapiens, UniProt P17275;P01100 259-332;128-201, |)", "sequence (P01100 other isoform, or with tags, fused parts or gaps |)": "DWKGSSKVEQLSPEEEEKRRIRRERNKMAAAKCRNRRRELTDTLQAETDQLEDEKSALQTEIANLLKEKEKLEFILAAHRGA"}}}
{"sequence": "ATGACGGAAT", "values": [{"measurement": "binding signal", "setting": "[1]", "result": "0.0076 relative CSI intensity (max = 1)"}, {"measurement": "binding signal", "setting": "[2]", "result": "0.00629 relative CSI intensity (max = 1)"}, {"measurement": "binding signal", "setting": "[3]", "result": "0.00513 relative CSI intensity (max = 1)"}, {"measurement": "binding signal", "setting": "[4]", "result": "0.002 relative CSI intensity (max = 1)"}, {"measurement": "binding signal", "setting": "[5]", "result": "0.0241 relative CSI intensity (max = 1)"}, {"measurement": "binding signal", "setting": "[6]", "result": "0.0118 relative CSI intensity (max = 1)"}, {"measurement": "binding signal", "setting": "[7]", "result": "0.00331 relative CSI intensity (max = 1)"}]}
{"sequence": "ATGACGTCAT", "values": [{"measurement": "binding signal", "setting": "[8]", "result": "0.216 relative CSI intensity (max = 1)"}, {"measurement": "binding signal", "setting": "[1]", "result": "0.218 relative CSI intensity (max = 1)"}, {"measurement": "binding signal", "setting": "[2]", "result": "0.0521 relative CSI intensity (max = 1)"}, {"measurement": "binding signal", "setting": "[3]", "result": "0.104 relative CSI intensity (max = 1)"}, {"measurement": "binding signal", "setting": "[4]", "result": "0.784 relative CSI intensity (max = 1)"}, {"measurement": "binding signal", "setting": "[9]", "result": "0.3 relative CSI intensity (max = 1)"}, {"measurement": "binding signal", "setting": "[10]", "result": "0.188 relative CSI intensity (max = 1)"}, {"measurement": "binding signal", "setting": "[5]", "result": "1 relative CSI intensity (max = 1)"}, {"measurement": "binding signal", "setting": "[6]", "result": "1 relative CSI intensity (max = 1)"}, {"measurement": "binding signal", "setting": "[7]", "result": "1 relative CSI intensity (max = 1)"}]}
{"sequence": "ATGACGTAAT", "values": [{"measurement": "binding signal", "setting": "[8]", "result": "0.119 relative CSI intensity (max = 1)"}, {"measurement": "binding signal", "setting": "[1]", "result": "0.178 relative CSI intensity (max = 1)"}, {"measurement": "binding signal", "setting": "[2]", "result": "0.0888 relative CSI intensity (max = 1)"}, {"measurement": "binding signal", "setting": "[3]", "result": "0.0862 relative CSI intensity (max = 1)"}, {"measurement": "binding signal", "setting": "[4]", "result": "0.0325 relative CSI intensity (max = 1)"}, {"measurement": "binding signal", "setting": "[9]", "result": "0.017 relative CSI intensity (max = 1)"}, {"measurement": "binding signal", "setting": "[10]", "result": "0.00946 relative CSI intensity (max = 1)"}, {"measurement": "binding signal", "setting": "[5]", "result": "0.12 relative CSI intensity (max = 1)"}, {"measurement": "binding signal", "setting": "[6]", "result": "0.116 relative CSI intensity (max = 1)"}, {"measurement": "binding signal", "setting": "[7]", "result": "0.537 relative CSI intensity (max = 1)"}]}
{"sequence": "ATGACGCAAT", "values": [{"measurement": "binding signal", "setting": "[8]", "result": "0.0339 relative CSI intensity (max = 1)"}, {"measurement": "binding signal", "setting": "[1]", "result": "0.0474 relative CSI intensity (max = 1)"}, {"measurement": "binding signal", "setting": "[2]", "result": "0.259 relative CSI intensity (max = 1)"}, {"measurement": "binding signal", "setting": "[3]", "result": "0.333 relative CSI intensity (max = 1)"}, {"measurement": "binding signal", "setting": "[4]", "result": "0.00832 relative CSI intensity (max = 1)"}, {"measurement": "binding signal", "setting": "[9]", "result": "0.00312 relative CSI intensity (max = 1)"}, {"measurement": "binding signal", "setting": "[10]", "result": "0.00347 relative CSI intensity (max = 1)"}, {"measurement": "binding signal", "setting": "[5]", "result": "0.344 relative CSI intensity (max = 1)"}, {"measurement": "binding signal", "setting": "[6]", "result": "0.169 relative CSI intensity (max = 1)"}, {"measurement": "binding signal", "setting": "[7]", "result": "0.176 relative CSI intensity (max = 1)"}]}
{"sequence": "CCTGACGTCA", "values": [{"measurement": "binding signal", "setting": "[8]", "result": "0.0186 relative CSI intensity (max = 1)"}, {"measurement": "binding signal", "setting": "[1]", "result": "0.00724 relative CSI intensity (max = 1)"}, {"measurement": "binding signal", "setting": "[2]", "result": "0.00701 relative CSI intensity (max = 1)"}, {"measurement": "binding signal", "setting": "[3]", "result": "0.00962 relative CSI intensity (max = 1)"}, {"measurement": "binding signal", "setting": "[4]", "result": "0.0101 relative CSI intensity (max = 1)"}, {"measurement": "binding signal", "setting": "[9]", "result": "0.00464 relative CSI intensity (max = 1)"}, {"measurement": "binding signal", "setting": "[10]", "result": "0.00331 relative CSI intensity (max = 1)"}, {"measurement": "binding signal", "setting": "[5]", "result": "0.0277 relative CSI intensity (max = 1)"}, {"measurement": "binding signal", "setting": "[6]", "result": "0.0112 relative CSI intensity (max = 1)"}, {"measurement": "binding signal", "setting": "[7]", "result": "0.00417 relative CSI intensity (max = 1)"}]}
{"sequence": "ATGATGCAAT", "values": [{"measurement": "binding signal", "setting": "[8]", "result": "0.0322 relative CSI intensity (max = 1)"}, {"measurement": "binding signal", "setting": "[1]", "result": "0.0307 relative CSI intensity (max = 1)"}, {"measurement": "binding signal", "setting": "[2]", "result": "0.139 relative CSI intensity (max = 1)"}, {"measurement": "binding signal", "setting": "[3]", "result": "0.314 relative CSI intensity (max = 1)"}, {"measurement": "binding signal", "setting": "[5]", "result": "0.116 relative CSI intensity (max = 1)"}, {"measurement": "binding signal", "setting": "[6]", "result": "0.0453 relative CSI intensity (max = 1)"}]}
